Source: PubChem
Only some compounds are listed: those with a hit (about 2.9% of all), similar ones and a draw of the others.
p53 reactivation = restores transcriptional activity of mutant p53 | H1299 p53-A138V BP100-luciferase reporter, luminescence, 24 h | Potency, µM (top dose mostly 92.2 µM), actives largely listed as activators | 320,000 compounds, 0.063% hits | AID 504706; note: nearly all actives have a fitted effect of over 45% in size
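p53-null H1299 cells stably carrying temperature-sensitive p53-A138V and a BP100-luciferase reporter were pinned with compounds (4-point, 1:5 series) and held 24 hrs at 37 deg C. Luminescence was read 10 min after detection reagent.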
GLP1R cytotox = cytotoxicity in counter-screen for GLP-1R inverse agonists. HEK293 cAMP-luciferase reporter cells, luminescence, 24 h. Potency, µM (series often up to 38.3 µM), actives largely listed as inhibitors. 410,000 compounds, 0.13% hits. AID 624418;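 note: loss of luciferase light is scored as toxicity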
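Here, cytotoxicity is scored as loss of luminescence. The MLSMR collection was tested on cells seeded in medium containing 10% Nu serum, with a 24 hr compound exposure preceded by 12 hours of culture.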
ClpP mod = qHTS Assay for Activators of ClpP; Potency, µM (series often up to 57.5 µM); ATP-dependent Clp protease proteolytic subunit (Bacillus subtilis (strain 168)), P80244; purified B. subtilis ClpP, FRET peptide cleavage, 20 min; 340,000 compounds, 1.9% hits; active = well fitted falling curve with a large enough effect; inconclusive = small, poorly fitted or top-dose-only effect; inactive = no such curve, though single readings can be large or run the other way; note: the source files actives as falling curves though it sought activators and does not explain the sign; nearly all actives have a fitted effect of over 65% in size
Target sequence (P80244 whole entry, looked up): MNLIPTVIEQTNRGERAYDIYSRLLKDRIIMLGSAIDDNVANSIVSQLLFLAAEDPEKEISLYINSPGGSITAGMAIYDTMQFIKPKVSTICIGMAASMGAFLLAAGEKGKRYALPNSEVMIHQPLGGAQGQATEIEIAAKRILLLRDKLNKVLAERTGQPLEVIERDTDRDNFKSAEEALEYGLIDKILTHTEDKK
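FRET quenching reversal measured ClpP activation: 10 microg/mL B. subtilis ClpP at pH 8 with the FRET-FV decapeptide, read at 430 nm after 320 nm excitation. The 20-min minus 0-min signal was scaled between DMSO/no-enzyme wells and ADEP (5.8 microM final).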
LDHA inh = blocks human lactate dehydrogenase A; purified LDHA, NADH/diaphorase-resazurin fluorescence; stronger effect = lower value; activity change, % (values are at about 110 or 230 µM); AID 1347041; P00338; 480,000 compounds, 0.15% hits; in the data active = activity change below about -30%; inconclusive = mostly about -25% to -30%
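Remaining NADH was detected by diaphorase (0.133 mg/mL) converting 37 µM resazurin to fluorescent resorufin, read at 0 and 20 minutes. The preceding 5-minute room-temperature reaction used 2 nM LDHA, 0.2 mM sodium pyruvate and 0.06 mM NADH at pH 7.4.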
GLP1R ag = agonists of human GLP-1 receptor; HEK293 GLP-1R CRE-luciferase, luminescence, 4-6 h; cells express a hypersensitive GLP-1R form; Potency, µM (top dose mostly 45.6 µM), usual class: activators; 380,000 compounds, 0.007% hits
Target sequence (P43220 whole entry, looked up): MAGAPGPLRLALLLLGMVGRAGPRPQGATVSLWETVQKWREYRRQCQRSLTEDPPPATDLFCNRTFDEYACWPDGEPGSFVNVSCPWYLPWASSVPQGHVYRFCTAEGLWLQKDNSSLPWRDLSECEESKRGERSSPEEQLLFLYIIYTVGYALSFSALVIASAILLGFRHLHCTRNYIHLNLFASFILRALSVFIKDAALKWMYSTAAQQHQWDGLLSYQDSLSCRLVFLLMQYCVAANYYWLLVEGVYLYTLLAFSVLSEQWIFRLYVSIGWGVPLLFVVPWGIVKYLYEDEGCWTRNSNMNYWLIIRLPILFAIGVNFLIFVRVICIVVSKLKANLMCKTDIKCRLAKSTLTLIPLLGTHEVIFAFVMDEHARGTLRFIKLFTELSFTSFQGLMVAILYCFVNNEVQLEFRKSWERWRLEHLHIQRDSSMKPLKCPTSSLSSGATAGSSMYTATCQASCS
GLP1R inv ag = acts as inverse agonist at human GLP-1 receptor; 410,000 compounds, 1.6% hits; P43220; Potency, µM (titrated, usually from 38.3 µM), hits mostly inhibitors; HEK293 GLP-1R CRE-luciferase, luminescence, 24 h; GLP-1R form is constitutively active; note: nearly all actives have a fitted effect of over 55% in size
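HEK293 cells stably co-expressing constitutively active GLP-1R and a cAMP-responsive luciferase reporter were seeded in DMEM with 10% Nu serum, given compounds after 12 h, and incubated 24 h at 37 deg C. Luminescence was then read.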
Hits are given with their value; - = inactive; ? = inconclusive; . = no result shown. Unless noted, calls come from the whole dose curve; as a rule, active = well fitted curve in the direction sought with a large enough effect; inconclusive = small, poorly fitted or top-dose-only effect, or another doubt; inactive = no such curve, though single readings can be large; an effect the other way counts as inactive or inconclusive.

SMILES	p53 reactivation	GLP1R cytotox	ClpP mod	LDHA inh	GLP1R ag	GLP1R inv ag
[Hg+][c]1ccccc1	.	.	-	-62	-	.
CC1CCN(C(=O)N2c3ccccc3Sc3ccccc32)CC1	-	-	-	-	-	2µM
COc1ccc(Cc2c(O)[nH]c(=S)[nH]c2=O)cc1	-	-	.	-	-	-
Cc1cc(C)c(C(=O)CN2CCOCC2)c(C)c1	-	-	32µM	-	-	-
CCOC(=O)C1=C(N)OC(C)=C(C(=O)OCc2ccccc2)C12C(=O)Nc1ccccc12 (stereo not drawn)	.	.	.	-	.	.
CC(C)c1ccc(C(c2c(O)c3ccccc3oc2=O)c2c(O)c3ccccc3oc2=O)cc1	.	-	-	-	-	?
O=C(NCC1=C(c2cccc3ccccc23)C[C@@H]2CC[C@H]1N2Cc1ccco1)c1ccc([N+](=O)[O-])cc1	.	-	-	-	-	3.5µM
Cc1cc(Nc2cccc(C(F)(F)F)c2)nc2ccc(NC(=O)c3cccnc3)cc12	.	?	-	-	.	4µM
COc1cccc(C(=O)Nc2ccc3nc(SCC(=O)N(C)c4ccccc4)sc3c2)c1	.	?	-	-	.	?
CCN(CC)C(=O)c1ccc(NC(=O)c2cccc(C(F)(F)F)c2)cc1	-	-	.	-	-	?
CCOc1ccccc1-n1c(O)c(C=NCCCN(CC)CC)c(=O)[nH]c1=O	-	-	32µM	-	-	-
Nc1ccccc1C(=O)c1ccccc1	-	-	-	-	-	-
Oc1ccc(C(=C(Cl)Cl)c2ccc(O)cc2)cc1	-	.	.	.	.	.
C=C1C(=O)[C@@]23C[C@H]4[C@@H]5[C@@]6(C)CCC[C@@]57[C@@H]2[C@@H](O)[C@@H]1C[C@H]3[C@H]7N4C6	.	?	-	-	-	8.9µM
CN1CCN(c2ccc(Nc3ccnc4cc(Cl)ccc34)cc2)CC1	.	3.5µM	.	-	-	2µM
CS(=O)(=O)c1ccc(C2=C(CNC(=O)c3ccc([N+](=O)[O-])cc3)[C@H]3CC[C@@H](C2)N3Cc2ccccc2)cc1	.	-	-	-	-	-
Cc1ccc(Nc2nc3ccccc3[nH]2)nc1	?	?	35µM	-	-	?
CC(C)(C)OC(=O)N(CCc1ccccc1)Cc1ccc(OCc2cccc(NC(=O)c3ccccc3)c2)cc1	.	-	?	-	-	7.9µM
COC(=O)C1=C(c2ccc3ccccc3c2)C[C@@H]2CC[C@H]1N2C(=O)N1CCC(O)CC1	-	-	-	-	-	-
CS(=O)(=O)c1ccc(C2=C(CNC(=O)c3ccncc3)[C@H]3CC[C@@H](C2)N3CCOc2ccccc2)cc1	.	-	-	-	-	-
CN(Cc1ccccc1)C(=O)c1ccc(NC(=O)C2CCN(C(=O)OC(C)(C)C)CC2)cc1	-	-	-	-	-	5µM
Clc1ccc2c(c1)C(OC1CN3CCC1CC3)c1ccccc1CS2 (stereo not drawn)	-	?	-	-	-	2.8µM
Nc1ccccc1C(=O)OC1CSC1	-	-	28µM	-	-	-
Cc1ccccc1NC(=O)NCCN1CC1	-	-	-	-	-	-
Clc1ccc2c(N3CCNCC3)ccnc2c1	.	-	-	-	-	-
SMILES	p53 reactivation	GLP1R cytotox	ClpP mod	LDHA inh	GLP1R ag	GLP1R inv ag
CC1OC(O[C@H]2C[C@@H](O)[C@]3(CO)[C@@H]4C(CC[C@]3(O)C2)[C@@]2(O)CC[C@H](C3=CC(=O)OC3)[C@@]2(C)C[C@H]4O)C(O)C(O)C1O (stereo partly drawn)	.	.	.	.	-	.
CN(Cc1ccccc1)C(=O)CN1CCCC1=O	.	-	-	-	-	-
Cc1ccc(CS(=O)(=O)CCC(=O)N2CCC3(CC2)OCCO3)cc1	-	-	-	-	-	-
c1ccc2[nH]c(CCNC3CCCCC3)nc2c1	-	-	-	-	-	-
CCOC(=O)c1ccc(N2Cc3ccccc3C2=NC(=O)c2cccc([N+](=O)[O-])c2)cc1	.	-	-	-	-	-
CS(=O)(=O)c1ccc(C2=C(CNC(=O)c3ccc([N+](=O)[O-])cc3)[C@H]3CC[C@@H](C2)N3CCOc2ccccc2)cc1	.	?	-	-	-	10µM
Oc1cccc(/C=N/NP(=S)(c2ccccc2)c2ccccc2)c1	-	?	-	-	-	?
CCN1CCN(Cc2ccc(NC(=O)c3ccc(C)c(NC(=O)C(=O)c4c[nH]c5ccccc45)c3)cc2C(F)(F)F)CC1	-	?	-	-	-	5.6µM
O=C(NCCCN1CC1)Nc1cccc2ccccc12	.	-	25µM	-	-	-
C[C@@H]1O[C@@H](O[C@H]2C[C@@H](O)[C@]3(CO)[C@@H]4C(CC[C@]3(O)C2)[C@@]2(O)CC[C@H](C3COC(=O)C3)[C@@]2(C)C[C@H]4O)[C@H](O)[C@H](O)[C@H]1O (stereo partly drawn)	-	?	-	-	-	1µM
Nc1ccccc1	.	.	.	.	-	.
CC(Oc1ccc(F)cc1)C(=O)N(CCC1=CCCCC1)c1c(N)n(Cc2ccccc2)c(=O)[nH]c1=O (stereo not drawn)	-	?	-	-	-	11µM
Cc1ccccc1NC(=O)c1ccc(Nc2c([N+](=O)[O-])cc([N+](=O)[O-])c3ccccc23)cc1	-	?	-	-	-	-
O=C(Nc1ccc2nc(SCC(=O)N3CCCc4ccccc43)sc2c1)c1cccc(F)c1	.	-	13µM	-	.	?
CC(=O)N1CC(=O)Nc2ccc(Cl)cc2C1c1ccccc1 (stereo not drawn)	-	-	.	-	-	-
CCC(C)NCCc1ccccc1 (stereo not drawn)	.	.	.	-	.	.
O=c1[nH]c(=S)n(-c2ccccc2)c(O)c1/C=N/N1CCOCC1	-	-	-	-	-	-
CCCc1nc(SC)ncc1C(=O)Nc1ccc(Cl)cc1C(=O)c1ccccc1	.	-	-	-	.	?
CCC(C)NCCOCCOc1ccc(Cl)c2ccccc12 (stereo not drawn)	-	?	-	-	-	1.6µM
COc1ccc(OC)c2sc(N(CCCN(C)C)C(=O)CCS(=O)(=O)c3ccccc3)nc12	-	10µM	-	-	-	?
Nc1cccc2cccc([N+](=O)[O-])c12	.	-	16µM	-	-	-
COC(=O)C1=C(c2cccc(OCc3ccccc3)c2)C[C@@H]2CC[C@H]1N2C(=O)NCc1ccc(OC)cc1	-	-	-	-	-	?
COC(=O)C1=C(c2ccc(OCc3ccccc3)cc2)C[C@@H]2CC[C@H]1N2C(=O)NCc1ccc([N+](=O)[O-])cc1	-	-	-	-	-	-
